# Laboratory results as given in article PMC7862700, “An all-to-all approach to the identification of sequence-specific readers for epigenetic DNA modifications on cytosine”.
# What was measured:
# Assay in all cases: DAPPL (digital affinity profiling via proximity ligation, sequencing); 10 mM Tris-HCl pH 7.5, 50 mM NaCl, 1 mM DTT, 4% glycerol, room temperature, 30 min; GST-TFs on glutathione beads, 16-mer random dsDNA library, 0.1% formaldehyde crosslink after washing; high values mean tight binding
# FEV = biological target: T1, FEV (Homo sapiens, UniProt Q99581 1-238); settings: protein: recombinant; tags: N-terminal GST; dsDNA, one strand shown
# T1 sequence: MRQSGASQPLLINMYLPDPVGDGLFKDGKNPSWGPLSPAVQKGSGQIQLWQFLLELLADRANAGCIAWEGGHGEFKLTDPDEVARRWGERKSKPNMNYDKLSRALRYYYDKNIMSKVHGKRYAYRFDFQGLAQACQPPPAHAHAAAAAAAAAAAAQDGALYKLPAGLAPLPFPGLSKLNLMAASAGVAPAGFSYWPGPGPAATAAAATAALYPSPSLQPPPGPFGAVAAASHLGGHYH
# Outline: (§1)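 After expression in yeast as GST fusions, human transcription factors were bound to glutathione beads, DNA-barcoded and mixed with a tag-only sample. The pools were incubated with 200 nmole of a 16-mer random double-stranded DNA library in Tris/NaCl/DTT/glycerol buffer (30 min, room temperature), washed and crosslinked with 0.1% formaldehyde. Proximity ligation with BsaI/T4 ligase ran for 1 h at 37 °C, before PCR amplification and sequencing on an Illumina NextSeq500. Binding signal is a hexamer's read frequency for a factor divided by its frequency for the tag-only sample.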
# ETV5 = ETV5 (Homo sapiens, UniProt P41161 1-510); settings: protein: recombinant; tags: N-terminal GST; dsDNA, one strand shown
# Sequence of ETV5 (P41161 whole entry): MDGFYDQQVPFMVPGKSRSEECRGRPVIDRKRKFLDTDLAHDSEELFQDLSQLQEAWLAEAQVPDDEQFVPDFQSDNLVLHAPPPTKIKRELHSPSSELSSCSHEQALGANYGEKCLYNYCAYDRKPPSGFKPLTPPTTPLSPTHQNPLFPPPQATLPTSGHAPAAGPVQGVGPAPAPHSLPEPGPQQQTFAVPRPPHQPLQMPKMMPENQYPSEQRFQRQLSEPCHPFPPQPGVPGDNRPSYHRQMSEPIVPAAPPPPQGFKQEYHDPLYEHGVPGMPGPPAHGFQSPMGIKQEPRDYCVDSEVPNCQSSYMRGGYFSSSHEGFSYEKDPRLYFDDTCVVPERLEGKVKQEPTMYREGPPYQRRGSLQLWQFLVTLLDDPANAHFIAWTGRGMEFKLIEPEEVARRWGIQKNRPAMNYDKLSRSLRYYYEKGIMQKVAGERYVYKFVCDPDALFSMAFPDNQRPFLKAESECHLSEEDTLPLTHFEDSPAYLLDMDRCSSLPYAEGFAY
# Outline: as §1
# HSF1 = HSF1 (Homo sapiens, UniProt Q00613 1-529); settings: protein: recombinant; tags: N-terminal GST; chain copies: 3; dsDNA, one strand shown
# Sequence of HSF1 (Q00613 whole entry): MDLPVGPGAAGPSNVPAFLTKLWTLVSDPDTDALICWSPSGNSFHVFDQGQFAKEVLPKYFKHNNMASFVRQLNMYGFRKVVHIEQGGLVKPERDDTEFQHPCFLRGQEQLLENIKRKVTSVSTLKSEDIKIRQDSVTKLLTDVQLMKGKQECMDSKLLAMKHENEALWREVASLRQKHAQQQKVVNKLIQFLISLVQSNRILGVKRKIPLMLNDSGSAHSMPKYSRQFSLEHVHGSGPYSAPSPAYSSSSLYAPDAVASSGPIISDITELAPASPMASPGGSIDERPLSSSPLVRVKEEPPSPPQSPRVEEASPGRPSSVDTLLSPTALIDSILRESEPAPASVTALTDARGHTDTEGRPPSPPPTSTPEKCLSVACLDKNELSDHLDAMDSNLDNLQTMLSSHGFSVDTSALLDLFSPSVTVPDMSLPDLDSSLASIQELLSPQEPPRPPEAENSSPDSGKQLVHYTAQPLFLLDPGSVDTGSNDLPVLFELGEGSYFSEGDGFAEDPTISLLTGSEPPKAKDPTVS
# Outline: as §1
# SPIC = biological target: T2, SPIC (Homo sapiens, UniProt Q8N5J4 1-248); settings: protein: recombinant; tags: N-terminal GST; dsDNA, one strand shown
# T2 sequence: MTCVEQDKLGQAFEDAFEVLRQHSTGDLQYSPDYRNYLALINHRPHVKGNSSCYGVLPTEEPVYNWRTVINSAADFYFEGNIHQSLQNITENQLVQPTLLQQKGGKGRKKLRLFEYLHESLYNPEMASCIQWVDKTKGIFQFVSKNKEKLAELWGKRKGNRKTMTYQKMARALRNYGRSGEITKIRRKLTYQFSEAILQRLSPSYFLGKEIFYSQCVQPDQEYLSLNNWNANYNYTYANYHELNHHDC
# Outline: as §1
# ELF4 = ELF4 (Homo sapiens, UniProt Q99607 1-663); settings: protein: recombinant; tags: N-terminal GST; dsDNA, one strand shown
# Sequence of ELF4 (Q99607 whole entry): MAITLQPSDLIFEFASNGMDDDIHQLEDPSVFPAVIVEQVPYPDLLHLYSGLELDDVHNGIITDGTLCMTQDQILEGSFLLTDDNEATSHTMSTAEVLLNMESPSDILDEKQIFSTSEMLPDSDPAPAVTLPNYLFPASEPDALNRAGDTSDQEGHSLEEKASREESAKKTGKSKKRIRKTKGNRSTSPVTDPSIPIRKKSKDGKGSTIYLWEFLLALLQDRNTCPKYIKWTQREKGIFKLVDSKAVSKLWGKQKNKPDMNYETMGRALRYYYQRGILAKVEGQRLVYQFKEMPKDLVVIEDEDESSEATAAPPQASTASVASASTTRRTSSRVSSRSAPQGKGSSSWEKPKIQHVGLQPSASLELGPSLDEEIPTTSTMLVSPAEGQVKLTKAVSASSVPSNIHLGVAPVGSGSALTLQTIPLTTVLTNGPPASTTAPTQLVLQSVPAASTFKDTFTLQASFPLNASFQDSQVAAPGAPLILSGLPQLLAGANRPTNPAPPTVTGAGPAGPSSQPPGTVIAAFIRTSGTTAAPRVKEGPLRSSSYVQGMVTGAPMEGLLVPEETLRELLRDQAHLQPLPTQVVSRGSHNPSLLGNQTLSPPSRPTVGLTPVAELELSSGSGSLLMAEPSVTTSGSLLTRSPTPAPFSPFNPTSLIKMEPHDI
# Outline: as §1
# ELK4 = biological target: T3, ELK4 (Homo sapiens, UniProt P28324-2 1-405); settings: protein: recombinant; tags: N-terminal GST; dsDNA, one strand shown
# T3 sequence: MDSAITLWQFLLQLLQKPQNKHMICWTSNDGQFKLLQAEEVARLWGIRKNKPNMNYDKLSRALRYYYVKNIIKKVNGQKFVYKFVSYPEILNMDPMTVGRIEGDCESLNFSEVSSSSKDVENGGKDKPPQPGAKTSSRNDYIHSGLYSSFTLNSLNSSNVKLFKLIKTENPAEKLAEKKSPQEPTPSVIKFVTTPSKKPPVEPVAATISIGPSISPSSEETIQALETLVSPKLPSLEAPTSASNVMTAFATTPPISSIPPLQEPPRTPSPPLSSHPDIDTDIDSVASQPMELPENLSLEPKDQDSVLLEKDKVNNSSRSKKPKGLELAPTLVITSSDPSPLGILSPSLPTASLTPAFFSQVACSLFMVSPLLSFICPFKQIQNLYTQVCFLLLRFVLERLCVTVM
# Outline: as §1
# ETV2 = biological target: T4, ETV2 (Homo sapiens, UniProt O00321 1-342); settings: protein: recombinant; tags: N-terminal GST; dsDNA, one strand shown
# T4 sequence: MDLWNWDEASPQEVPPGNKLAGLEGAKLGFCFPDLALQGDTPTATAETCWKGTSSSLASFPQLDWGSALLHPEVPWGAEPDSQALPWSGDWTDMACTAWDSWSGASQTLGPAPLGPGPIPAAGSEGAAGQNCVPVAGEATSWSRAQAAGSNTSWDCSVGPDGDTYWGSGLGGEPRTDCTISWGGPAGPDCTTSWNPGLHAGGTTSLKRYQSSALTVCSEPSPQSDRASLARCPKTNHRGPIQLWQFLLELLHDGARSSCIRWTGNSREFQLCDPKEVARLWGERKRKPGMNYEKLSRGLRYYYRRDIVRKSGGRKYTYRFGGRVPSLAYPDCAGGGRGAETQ
# Outline: as §1
# ELF3 = biological target: T5, ELF3 (Homo sapiens, UniProt P78545 1-371); settings: protein: recombinant; tags: N-terminal GST; dsDNA, one strand shown
# T5 sequence: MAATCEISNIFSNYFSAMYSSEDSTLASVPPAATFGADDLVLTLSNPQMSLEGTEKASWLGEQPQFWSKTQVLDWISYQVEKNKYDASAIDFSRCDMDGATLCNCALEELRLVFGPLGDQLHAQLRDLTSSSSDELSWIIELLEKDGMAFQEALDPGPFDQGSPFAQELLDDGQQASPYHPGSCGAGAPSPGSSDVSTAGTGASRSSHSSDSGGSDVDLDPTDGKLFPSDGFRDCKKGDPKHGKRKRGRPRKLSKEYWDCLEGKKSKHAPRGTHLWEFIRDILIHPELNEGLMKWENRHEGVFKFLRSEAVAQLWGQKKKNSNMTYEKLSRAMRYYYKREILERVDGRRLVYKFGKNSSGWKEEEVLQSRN
# Outline: as §1
# CRX = CRX (Homo sapiens, UniProt O43186 1-299); settings: protein: recombinant; tags: N-terminal GST; dsDNA, one strand shown
# Sequence of CRX (O43186 whole entry): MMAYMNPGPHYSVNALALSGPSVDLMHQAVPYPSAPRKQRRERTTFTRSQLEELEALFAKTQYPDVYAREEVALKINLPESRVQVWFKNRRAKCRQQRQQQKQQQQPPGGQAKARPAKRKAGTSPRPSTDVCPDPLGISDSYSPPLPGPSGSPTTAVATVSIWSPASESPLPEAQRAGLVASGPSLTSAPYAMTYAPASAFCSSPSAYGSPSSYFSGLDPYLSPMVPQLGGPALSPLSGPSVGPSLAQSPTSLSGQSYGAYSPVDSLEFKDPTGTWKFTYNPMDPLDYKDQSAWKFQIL
# Outline: as §1
# ETV1 = ETV1 (Homo sapiens, UniProt P50549 1-477); settings: protein: recombinant; tags: N-terminal GST; dsDNA, one strand shown
# Sequence of ETV1 (P50549 whole entry): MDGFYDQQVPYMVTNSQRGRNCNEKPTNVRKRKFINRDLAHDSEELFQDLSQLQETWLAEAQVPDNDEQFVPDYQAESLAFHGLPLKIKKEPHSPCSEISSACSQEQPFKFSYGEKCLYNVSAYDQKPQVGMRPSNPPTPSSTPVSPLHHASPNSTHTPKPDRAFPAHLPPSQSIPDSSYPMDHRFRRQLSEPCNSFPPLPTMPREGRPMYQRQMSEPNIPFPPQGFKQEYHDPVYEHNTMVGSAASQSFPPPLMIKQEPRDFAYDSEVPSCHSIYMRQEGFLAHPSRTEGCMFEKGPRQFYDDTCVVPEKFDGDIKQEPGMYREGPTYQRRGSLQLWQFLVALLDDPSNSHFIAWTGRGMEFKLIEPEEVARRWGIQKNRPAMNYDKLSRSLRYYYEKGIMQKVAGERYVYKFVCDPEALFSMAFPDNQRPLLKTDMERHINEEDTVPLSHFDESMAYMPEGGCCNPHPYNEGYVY
# Outline: as §1
# ERF = biological target: T6, ERF (Homo sapiens, UniProt P50548 1-548); settings: protein: recombinant; tags: N-terminal GST; dsDNA, one strand shown
# T6 sequence: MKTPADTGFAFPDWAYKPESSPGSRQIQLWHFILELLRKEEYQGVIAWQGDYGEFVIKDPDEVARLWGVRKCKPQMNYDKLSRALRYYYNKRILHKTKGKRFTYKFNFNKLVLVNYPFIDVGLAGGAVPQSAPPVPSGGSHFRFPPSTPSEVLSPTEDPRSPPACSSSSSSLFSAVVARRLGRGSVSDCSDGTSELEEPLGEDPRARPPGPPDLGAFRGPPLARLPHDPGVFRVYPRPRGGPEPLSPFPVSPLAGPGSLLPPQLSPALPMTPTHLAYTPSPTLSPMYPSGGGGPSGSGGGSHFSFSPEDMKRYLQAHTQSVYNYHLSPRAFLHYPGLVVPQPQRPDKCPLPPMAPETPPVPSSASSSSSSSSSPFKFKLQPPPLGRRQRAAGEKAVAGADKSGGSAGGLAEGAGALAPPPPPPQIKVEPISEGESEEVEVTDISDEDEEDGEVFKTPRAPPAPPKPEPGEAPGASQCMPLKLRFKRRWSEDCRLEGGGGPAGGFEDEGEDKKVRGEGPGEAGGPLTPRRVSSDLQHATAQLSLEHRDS
# Outline: as §1
# ETV3L = biological target: T7, ETV3L (Homo sapiens, UniProt Q6ZN32 1-361); settings: protein: recombinant; tags: N-terminal GST; dsDNA, one strand shown
# T7 sequence: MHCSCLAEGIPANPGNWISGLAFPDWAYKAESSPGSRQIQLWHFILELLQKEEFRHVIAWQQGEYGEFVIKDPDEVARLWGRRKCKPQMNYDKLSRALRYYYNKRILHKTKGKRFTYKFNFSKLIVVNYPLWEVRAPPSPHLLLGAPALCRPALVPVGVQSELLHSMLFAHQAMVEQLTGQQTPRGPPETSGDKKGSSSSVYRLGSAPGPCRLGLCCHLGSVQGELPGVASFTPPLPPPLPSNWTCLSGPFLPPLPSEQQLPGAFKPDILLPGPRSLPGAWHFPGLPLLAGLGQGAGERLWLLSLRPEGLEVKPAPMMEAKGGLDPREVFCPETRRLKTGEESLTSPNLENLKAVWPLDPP
# Outline: as §1
# ETS2 = biological target: T8, ETS2 (Homo sapiens, UniProt P15036 1-469); settings: protein: recombinant; tags: N-terminal GST; dsDNA, one strand shown
# T8 sequence: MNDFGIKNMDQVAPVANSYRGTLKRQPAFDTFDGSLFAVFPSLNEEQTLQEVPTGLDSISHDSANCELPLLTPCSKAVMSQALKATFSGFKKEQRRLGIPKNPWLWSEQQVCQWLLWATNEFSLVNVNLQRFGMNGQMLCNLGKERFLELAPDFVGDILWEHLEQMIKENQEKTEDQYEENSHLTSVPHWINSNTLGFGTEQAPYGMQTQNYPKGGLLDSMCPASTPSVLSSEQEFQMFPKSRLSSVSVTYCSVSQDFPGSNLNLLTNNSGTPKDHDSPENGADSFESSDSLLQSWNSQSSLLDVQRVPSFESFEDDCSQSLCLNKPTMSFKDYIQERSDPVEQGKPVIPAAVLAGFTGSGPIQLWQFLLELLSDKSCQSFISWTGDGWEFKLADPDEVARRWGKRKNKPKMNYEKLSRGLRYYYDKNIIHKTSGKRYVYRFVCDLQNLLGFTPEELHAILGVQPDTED
# Outline: as §1
# SPDEF = biological target: T9, SPDEF (Homo sapiens, UniProt O95238 1-335); settings: protein: recombinant; tags: N-terminal GST; dsDNA, one strand shown
# T9 sequence: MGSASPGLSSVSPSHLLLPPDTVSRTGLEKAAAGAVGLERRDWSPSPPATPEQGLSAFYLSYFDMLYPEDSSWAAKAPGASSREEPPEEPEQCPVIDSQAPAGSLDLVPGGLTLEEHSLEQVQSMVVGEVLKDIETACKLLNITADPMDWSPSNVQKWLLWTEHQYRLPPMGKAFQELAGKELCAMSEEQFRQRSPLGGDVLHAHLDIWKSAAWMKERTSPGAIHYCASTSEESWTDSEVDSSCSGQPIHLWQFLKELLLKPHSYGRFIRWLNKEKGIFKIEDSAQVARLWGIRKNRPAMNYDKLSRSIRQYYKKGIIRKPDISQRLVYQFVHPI
# Outline: as §1
# ETV7 = biological target: T10, ETV7 (Homo sapiens, UniProt Q9Y603 1-341); settings: protein: recombinant; tags: N-terminal GST; dsDNA, one strand shown
# T10 sequence: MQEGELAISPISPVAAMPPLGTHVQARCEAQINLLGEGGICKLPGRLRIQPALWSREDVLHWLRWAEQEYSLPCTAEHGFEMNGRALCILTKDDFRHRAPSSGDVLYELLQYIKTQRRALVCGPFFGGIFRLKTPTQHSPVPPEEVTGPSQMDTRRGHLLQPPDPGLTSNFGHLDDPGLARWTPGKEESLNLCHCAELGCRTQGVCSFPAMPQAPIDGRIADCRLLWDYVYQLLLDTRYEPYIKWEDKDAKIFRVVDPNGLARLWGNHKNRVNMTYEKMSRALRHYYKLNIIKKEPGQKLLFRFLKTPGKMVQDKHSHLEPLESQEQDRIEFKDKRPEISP
# Outline: as §1
# ELF5 = biological target: T11, ELF5 (Homo sapiens, UniProt Q9UKW6-2 1-255); settings: protein: recombinant; tags: N-terminal GST; dsDNA, one strand shown
# T11 sequence: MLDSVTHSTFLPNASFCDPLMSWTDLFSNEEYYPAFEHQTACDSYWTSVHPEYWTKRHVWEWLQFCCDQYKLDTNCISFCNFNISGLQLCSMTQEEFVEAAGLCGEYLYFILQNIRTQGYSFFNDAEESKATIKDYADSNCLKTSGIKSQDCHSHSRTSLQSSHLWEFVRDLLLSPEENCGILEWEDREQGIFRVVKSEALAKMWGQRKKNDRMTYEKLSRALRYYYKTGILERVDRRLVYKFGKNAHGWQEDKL
# Outline: as §1
# ETV3 = biological target: T12, ETV3 (Homo sapiens, UniProt P41162-2 1-143); settings: protein: recombinant; tags: N-terminal GST; dsDNA, one strand shown
# T12 sequence: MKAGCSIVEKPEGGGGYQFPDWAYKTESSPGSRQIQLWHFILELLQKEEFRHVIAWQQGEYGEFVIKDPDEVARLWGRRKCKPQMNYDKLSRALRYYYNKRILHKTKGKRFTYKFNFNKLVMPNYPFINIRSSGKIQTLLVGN
# Outline: as §1
# ETV6 = ETV6 (Homo sapiens, UniProt P41212 1-452); settings: protein: recombinant; tags: N-terminal GST; dsDNA, one strand shown
# Sequence of ETV6 (P41212 whole entry): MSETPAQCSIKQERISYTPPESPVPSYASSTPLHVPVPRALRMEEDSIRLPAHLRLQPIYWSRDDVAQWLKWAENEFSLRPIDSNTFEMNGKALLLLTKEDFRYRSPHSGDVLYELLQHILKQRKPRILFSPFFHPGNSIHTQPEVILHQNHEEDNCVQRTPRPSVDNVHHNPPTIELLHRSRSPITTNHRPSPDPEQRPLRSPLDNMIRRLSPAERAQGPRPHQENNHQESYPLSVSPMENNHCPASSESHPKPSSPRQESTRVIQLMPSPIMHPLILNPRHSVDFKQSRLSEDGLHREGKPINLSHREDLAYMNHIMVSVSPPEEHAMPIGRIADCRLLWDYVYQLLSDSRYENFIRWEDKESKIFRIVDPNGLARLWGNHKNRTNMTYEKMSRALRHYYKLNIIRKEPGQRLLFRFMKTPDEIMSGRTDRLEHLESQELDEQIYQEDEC
# Outline: as §1
sequence,measurement,setting,value
CTTGAT,binding signal,FEV,"1.38 fold enrichment (6-mer frequency, TF over GST control)"
same,binding signal,ETV5,"1.43 fold enrichment (6-mer frequency, TF over GST control)"
same,binding signal,HSF1,"1.44 fold enrichment (6-mer frequency, TF over GST control)"
same,binding signal,SPIC,"1.41 fold enrichment (6-mer frequency, TF over GST control)"
same,binding signal,ELF4,"1.43 fold enrichment (6-mer frequency, TF over GST control)"
same,binding signal,ELK4,"1.43 fold enrichment (6-mer frequency, TF over GST control)"
same,binding signal,ETV2,"1.43 fold enrichment (6-mer frequency, TF over GST control)"
same,binding signal,ELF3,"1.38 fold enrichment (6-mer frequency, TF over GST control)"
same,binding signal,CRX,"1.57 fold enrichment (6-mer frequency, TF over GST control)"
same,binding signal,ETV1,"1.29 fold enrichment (6-mer frequency, TF over GST control)"
same,binding signal,ERF,"1.47 fold enrichment (6-mer frequency, TF over GST control)"
same,binding signal,ETV3L,"1.42 fold enrichment (6-mer frequency, TF over GST control)"
same,binding signal,ETS2,"1.35 fold enrichment (6-mer frequency, TF over GST control)"
same,binding signal,SPDEF,"1.34 fold enrichment (6-mer frequency, TF over GST control)"
same,binding signal,ETV7,"1.28 fold enrichment (6-mer frequency, TF over GST control)"
same,binding signal,ELF5,"1.39 fold enrichment (6-mer frequency, TF over GST control)"
same,binding signal,ETV3,"1.35 fold enrichment (6-mer frequency, TF over GST control)"
same,binding signal,ETV6,"1.24 fold enrichment (6-mer frequency, TF over GST control)"
